Reference: PubChem BioAssay (NCI)
About 83,000 compounds went through this panel and 20% of them were active in at least one assay; those are over-represented in the sample as a whole.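 Negative percent growth values reflect cell death: -40 means 40% of the cells present at the start died, and -100 means all died.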 Values without a mark were called inactive. Activity calls are given as the source filed them. The calls were made as follows: active = growth percent below 10; inactive = the rest.

Columns and labels:
Experiment in all cases: NCI-60 one-dose screen, 48 h (100 = growth as untreated, 0 = no growth, -100 = all killed)
Conditions in all cases: 10 µM unless noted
HCT-15 colon = system: HCT-15 colon
HT29 colon = system: HT29 colon
SNB-75 CNS = system: SNB-75 CNS
SNB-19 CNS = system: SNB-19 CNS
U251 CNS = system: U251 CNS
PC-3 prostate = system: PC-3 prostate
UACC-62 melanoma = system: UACC-62 melanoma
LOX IMVI melanoma = system: LOX IMVI melanoma
SK-MEL-28 melanoma = system: SK-MEL-28 melanoma
SK-MEL-5 melanoma = system: SK-MEL-5 melanoma

## COc1ccc(/C=C2\COc3ccc(O)cc3C2=O)c(OC)c1
HCT-15 colon
  growth: 34.4%
HT29 colon
  growth: 38.2%
SNB-75 CNS
  growth: 47.5%
SNB-19 CNS
  growth: 55.3%
U251 CNS
  growth: 50.3%
PC-3 prostate
  growth: 57.2%
UACC-62 melanoma
  growth: 50%
LOX IMVI melanoma
  growth: 45.4%
SK-MEL-28 melanoma
  growth: 64%

## CCn1c(Sc2nnc(NC(C)=O)s2)nc2c1c(=O)n(C)c(=O)n2C
HCT-15 colon
  growth: 97.5%
HT29 colon
  growth: 104%
SNB-75 CNS
  growth: 90%
SNB-19 CNS
  growth: 96.8%
U251 CNS
  growth: 106%
PC-3 prostate
  growth: 91.9%
SK-MEL-5 melanoma
  growth: 98.6%
SK-MEL-28 melanoma
  growth: 101%

## C=C1C(=O)O[C@H]2[C@H]1CC/C(COC(=O)/C=C\C(=O)NCc1ccc(Cn3c(=O)sn(CCCI)c3=O)cc1)=C\CC[C@@]1(C)O[C@@H]21
HCT-15 colon
  growth: -38% (active)
HT29 colon
  growth: -30.1% (active)
SNB-75 CNS
  growth: -63.9% (active)
SNB-19 CNS
  growth: 1.92% (active)
U251 CNS
  growth: -72% (active)
PC-3 prostate
  growth: -70.6% (active)
UACC-62 melanoma
  growth: -98.2% (active)
LOX IMVI melanoma
  growth: -83.2% (active)
SK-MEL-28 melanoma
  growth: -94.7% (active)

## O=C(/C=C/C12c3ccccc3C(c3ccccc31)C1C(=O)NC(=O)C12)c1ccccc1 (stereo not drawn)
HCT-15 colon
  growth: 20%
HT29 colon
  growth: 18.3%
SNB-75 CNS
  growth: -2.11% (active)
SNB-19 CNS
  growth: 32.9%
PC-3 prostate
  growth: 29.9%
SK-MEL-5 melanoma
  growth: 28.8%
UACC-62 melanoma
  growth: 36.3%
LOX IMVI melanoma
  growth: 2.81% (active)
SK-MEL-28 melanoma
  growth: 44.7%

## COc1ccc(/C=C2\COc3ccc(O)c(O)c3C2=O)c(OC)c1
HCT-15 colon
  growth: 16.8%
HT29 colon
  growth: 73.6%
SNB-75 CNS
  growth: 57.7%
SNB-19 CNS
  growth: 76%
PC-3 prostate
  growth: 49.6%
UACC-62 melanoma
  growth: 47.8%
LOX IMVI melanoma
  growth: 30.7%
SK-MEL-28 melanoma
  growth: 76.4%

## COc1cc2c(cc1OC)-c1ccc3cc4c(cc3c1N(CCN1CCCC1)C2)OCO4
HCT-15 colon
  growth: 40.6%
HT29 colon
  growth: -51.2% (active)
SNB-75 CNS
  growth: -3.1% (active)
SNB-19 CNS
  growth: -5.63% (active)
PC-3 prostate
  growth: 2.3% (active)
SK-MEL-5 melanoma
  growth: 26.4%
UACC-62 melanoma
  growth: 36.1%
LOX IMVI melanoma
  growth: -79% (active)
SK-MEL-28 melanoma
  growth: 77.2%

## O=c1[nH]c(=O)n(C2CC(O)C(CO)O2)cc1CO (stereo not drawn)
HCT-15 colon
  growth: 98.7%
HT29 colon
  growth: 105%
SNB-75 CNS
  growth: 84.3%
SNB-19 CNS
  growth: 30.2%
U251 CNS
  growth: 2.98% (active)
SK-MEL-5 melanoma
  growth: 108%
UACC-62 melanoma
  growth: 79.2%
LOX IMVI melanoma
  growth: 96.1%
SK-MEL-28 melanoma
  growth: 101%

## CN(C)CCC(O)(Cc1ccccc1)c1ccccc1 (stereo not drawn)
HCT-15 colon
  growth: 108%
HT29 colon
  growth: 103%
SNB-75 CNS
  growth: 102%
SNB-19 CNS
  growth: 112%
PC-3 prostate
  growth: 92.9%
SK-MEL-5 melanoma
  growth: 108%
UACC-62 melanoma
  growth: 117%
LOX IMVI melanoma
  growth: 99.2%
SK-MEL-28 melanoma
  growth: 112%

## O=C(/C=C/C12c3ccccc3C(c3ccccc31)C1C(=O)N(c3ccccc3)C(=O)C12)c1ccccc1 (stereo not drawn)
HCT-15 colon
  growth: -25.8% (active)
HT29 colon
  growth: 15.1%
SNB-75 CNS
  growth: 34.2%
SNB-19 CNS
  growth: 31.2%
PC-3 prostate
  growth: 21.2%
SK-MEL-5 melanoma
  growth: -67.1% (active)
LOX IMVI melanoma
  growth: -81.4% (active)
SK-MEL-28 melanoma
  growth: 2.04% (active)

## O=C1CCC(N2C(=O)c3cccc(NCCCC4CCN(CCNC(=O)c5cc6c(o5)C(=O)c5ccccc5C6=O)CC4)c3C2=O)C(=O)N1 (stereo not drawn)
HCT-15 colon
  growth: -80.8% (active)
HT29 colon
  growth: 1.94% (active)
SNB-75 CNS
  growth: -99.2% (active)
SNB-19 CNS
  growth: -96% (active)
PC-3 prostate
  growth: 2.13% (active)
SK-MEL-5 melanoma
  growth: -99.4% (active)
UACC-62 melanoma
  growth: -96.2% (active)
LOX IMVI melanoma
  growth: -90.1% (active)
SK-MEL-28 melanoma
  growth: -6.88% (active)

## O=C1C=CC(=Nc2cc(Br)c(O)c(Br)c2)C=C1
HCT-15 colon
  growth: 65.1%
HT29 colon
  growth: 62%
SNB-75 CNS
  growth: 68.3%
SNB-19 CNS
  growth: 96.8%
U251 CNS
  growth: 43.7%
SK-MEL-5 melanoma
  growth: 87.4%
UACC-62 melanoma
  growth: 67.6%
LOX IMVI melanoma
  growth: 48.6%
SK-MEL-28 melanoma
  growth: 75.1%

## COc1ccc(OC)c(Nc2nc3nonc3nc2Nc2cccc(Br)c2)c1
HCT-15 colon
  growth: 13.1%
HT29 colon
  growth: 3.47% (active)
SNB-75 CNS
  growth: 3.07% (active)
SNB-19 CNS
  growth: 14.6%
PC-3 prostate
  growth: 1.15% (active)
SK-MEL-5 melanoma
  growth: -47.8% (active)
UACC-62 melanoma
  growth: 18.7%
LOX IMVI melanoma
  growth: 4.56% (active)
SK-MEL-28 melanoma
  growth: 30.2%

## CCOC(=O)c1c(C)nc2c(c1N)/C(=C/c1ccc(OC)cc1)C(=O)N2Cc1ccc(F)cc1
HCT-15 colon
  growth: -80.6% (active)
HT29 colon
  growth: -75.9% (active)
SNB-75 CNS
  growth: -13.7% (active)
SNB-19 CNS
  growth: -67.4% (active)
PC-3 prostate
  growth: -52.5% (active)
SK-MEL-5 melanoma
  growth: -87.9% (active)
UACC-62 melanoma
  growth: -78.2% (active)
LOX IMVI melanoma
  growth: -93.1% (active)
SK-MEL-28 melanoma
  growth: -39.9% (active)

## Cc1cc2c(F)c(Oc3ncnc(Nc4ccc(N5C[C@@H](C)N[C@@H](C)C5)cc4)c3C#N)cc(F)c2[nH]1
HCT-15 colon
  growth: 0.331% (active)
HT29 colon
  growth: -47.6% (active)
SNB-75 CNS
  growth: -28.2% (active)
SNB-19 CNS
  growth: 37.4%
PC-3 prostate
  growth: 42.4%
SK-MEL-5 melanoma
  growth: 21.7%
UACC-62 melanoma
  growth: 85.8%
LOX IMVI melanoma
  growth: -60.5% (active)
SK-MEL-28 melanoma
  growth: -63.6% (active)
